# Reference: PubChem BioAssay
# The source made the active and inactive calls.
# Key:
# Albumin (Bos taurus) = Albumin (Bos taurus) (UniProt P02769); assay: compounds binding labelled BSA control protein – biochemical, small-molecule microarray, Alexa647 label, 635/667 nm fluorescence, artefact control for SMM control protein annotation, profiling panel (AID 1118); conditions: BSA-A647 binding, fluorescence 635 nm, higher = more signal;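 note: score merges 667 nm emission intensity and signal-to-noise per printed compound spot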
# [1] = probe aXIP binding to arrayed compounds – biochemical, NeuroSMM set, 635/667 nm fluorescence, primary screen (AID 1119); conditions: small-molecule microarray, higher = more signal, called active from +8 up or from −8 down;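 note: probe is the protein aXip251-270 applied at 1 µg/mL to compound-printed slides; binding of probe to printed compounds measured as 667 nm fluorescence plus signal to noise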
# [2] = probe aNOTCH3 binding on compound microarray – biochemical, small-molecule microarray, 635/667 nm fluorescence, primary screen (AID 1120); conditions: higher = more signal;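 note: probe is a biotin-tagged antibody raised against NOTCH3 rather than NOTCH3 protein; score merges spot fluorescence near 667 nm with spot signal to noise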
# [3] = probe aNOTCH2 binding on compound microarray – biochemical, small-molecule microarray, 635/667 nm fluorescence, primary screen (AID 1121); conditions: higher = more signal;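 note: score merges feature fluorescence read at 667 nm with its signal to noise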
# [4] = target: Carbonic anhydrase 2 (Homo sapiens) (UniProt P00918); assay: compounds binding carbonic anhydrase 2 – biochemical, small-molecule microarray, Alexa647-labelled CAII, profiling panel (AID 1122); conditions: CAII-A647 binding fluorescence, higher = more signal
# [5] = COS7 lysate on small-molecule microarray, probe aHis, 635 nm (AID 1123); conditions: COS7 cell lysate, fluorescence, higher = more signal;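 note: z-score combines 667nm fluorescence intensity with signal-to-noise per printed compound spot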
# [6] = probe aLAP1 signal on lysate-treated microarray – cell lysate, small-molecule microarray, COS7 lysate, primary screen (AID 1124); conditions: probe aLAP1, fluorescence, higher = more signal;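 note: lysate comes from COS7 cells expressing LAP1 and is applied at 0.3 µg/mL; score merges spot fluorescence near 667 nm with signal-to-noise over triplicate slides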
# Sam68 (KHDRBS1) = assay: compounds binding KHDRBS1 protein – biochemical, small-molecule microarray, 635 nm fluorescence, primary screen (AID 1125); conditions: higher = more signal;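 note: score merges 667 nm channel intensity with signal to noise over triplicate slides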
# [7] = system: Chordin-like protein 2 (CHRDL2); assay: compounds binding chordin-like 2 – biochemical, small-molecule microarray, 635 nm fluorescence, primary screen (AID 1126); conditions: fluorescence 635 nm, higher = more signal;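 note: printed compound slides probed with Chrdl2 protein at 4 µg/mL for 1 h at 4 C; score merges 667 nm emission intensity with signal to noise over three replicate slides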
# [8] = target: Concanavalin-A (Canavalia ensiformis) (UniProt P02866); assay: compounds binding concanavalin A lectin – biochemical, small-molecule microarray, Alexa647 label, 635 nm, artefact control for SMM control protein annotation, primary screen (AID 1127); conditions: ConA-A647 binding fluorescence, higher = more signal;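 note: z combines 667 nm emission intensity with signal-to-noise across three replicate slides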
# [9] = compounds binding Alexa647 anti-His antibody – biochemical, small-molecule microarray, 635 nm fluorescence, artefact control for SMM control protein annotation, primary screen (AID 1128); conditions: higher = more signal;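 note: score merges feature fluorescence with signal-to-noise for each printed compound spot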
# [10] = system: Human papillomavirus type 1a E7 protein (residues 1-88); assay: HPV1a E7 small-molecule binders, primary screen, biochemical, small-molecule microarray, residues 1-88, 635 nm (AID 1129); conditions: small-molecule microarray binding, fluorescence 635 nm; higher = more signal
# [11] = target: Focal adhesion kinase 1 (Homo sapiens) (UniProt Q05397); assay: PTK2 protein binding on printed compound slides – biochemical, small-molecule microarray, 635/667 nm fluorescence, BSA, DTT, primary screen (AID 1130); conditions: 635 nm fluorescence, higher = more signal;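 note: composite of spot emission at 667 nm and signal to noise over triplicate slides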
# [12] = system: Fibrinogen (Alexa647-labelled); assay: Alexa647-fibrinogen binding to printed small molecules – biochemical, small-molecule microarray, 635/667 nm fluorescence, artefact control for SMM control-protein annotation, profiling panel (AID 1131); conditions: fibrinogen-A647 binding fluorescence, higher = more signal;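 note: z-score merges 667 nm fluorescence with per-spot signal-to-noise over triplicate slides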
# [13] = target: Follistatin (Homo sapiens) (UniProt P19883); assay: FST protein binding to printed compounds – biochemical, small-molecule microarray, 635/667 nm fluorescence, primary screen (AID 1132); conditions: 635 nm fluorescence, higher = more signal
# [14] = target: Fibroblast growth factor 2 (Homo sapiens) (UniProt P09038); assay: basic fibroblast growth factor binding to printed compounds – biochemical, small-molecule microarray, 635/667 nm fluorescence, primary screen (AID 1133); conditions: FGF2, fluorescence 635/667, higher = more signal
# [15] = JC-1 mitochondrial potential readout, lung cancer cells – cell-based, A549, JC-1 fluorescence, basal, 24 h, 100 nL, profiling panel (AID 1138); conditions: higher = more signal;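 note: A549 lung adenocarcinoma cells under basal conditions with no added stimulus; test concentration not given here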
# Lefty1 = Lefty1 protein binding to printed compounds – biochemical, small-molecule microarray, 635/667 nm fluorescence, primary screen (AID 1139); conditions: fluorescence 635/667, higher = more signal
# [16] = system: wheat germ agglutinin (Triticum aestivum), Alexa647-labelled; assay: Alexa647-WGA lectin binding to printed small molecules – biochemical, small-molecule microarray, 635/667 nm fluorescence, artefact control for SMM control-protein annotation, profiling panel (AID 1140); conditions: WGA-A647 binding, 635 nm fluorescence, higher = more signal;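 note: score merges 667 nm feature emission with signal to noise over triplicate slides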
# [17] = target: Luciferin 4-monooxygenase (Photinus pyralis) (UniProt P08659); assay: inhibition of purified Photinus pyralis luciferase – biochemical, luminescence, purified enzyme, 2006 set, primary screen (AID 1141); conditions: purified firefly luciferase, SteadyGlo luminescence, 30 min; higher = more signal, called active from +8 up or from −8 down;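 note: cell-free assay with purified firefly luciferase at 100 ng per well in PBS; test concentration not given here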
# Chain of Luciferin 4-monooxygenase (Photinus pyralis) (P08659 whole entry, looked up): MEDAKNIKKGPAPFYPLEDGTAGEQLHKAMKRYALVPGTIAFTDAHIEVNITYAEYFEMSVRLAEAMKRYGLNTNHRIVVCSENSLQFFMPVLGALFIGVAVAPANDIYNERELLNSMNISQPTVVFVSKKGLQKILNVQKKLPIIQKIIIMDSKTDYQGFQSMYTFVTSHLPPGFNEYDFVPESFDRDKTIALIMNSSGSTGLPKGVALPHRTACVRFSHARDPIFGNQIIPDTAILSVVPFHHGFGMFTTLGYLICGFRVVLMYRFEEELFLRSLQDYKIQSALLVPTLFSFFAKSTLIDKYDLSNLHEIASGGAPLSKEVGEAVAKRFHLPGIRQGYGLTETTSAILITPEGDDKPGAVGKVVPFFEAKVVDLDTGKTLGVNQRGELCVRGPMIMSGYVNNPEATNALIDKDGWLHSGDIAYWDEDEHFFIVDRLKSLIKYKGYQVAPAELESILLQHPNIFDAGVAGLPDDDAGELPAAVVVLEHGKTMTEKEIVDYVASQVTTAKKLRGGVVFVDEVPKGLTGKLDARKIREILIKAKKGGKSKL
# Chain of Focal adhesion kinase 1 (Homo sapiens) (Q05397 whole entry, looked up): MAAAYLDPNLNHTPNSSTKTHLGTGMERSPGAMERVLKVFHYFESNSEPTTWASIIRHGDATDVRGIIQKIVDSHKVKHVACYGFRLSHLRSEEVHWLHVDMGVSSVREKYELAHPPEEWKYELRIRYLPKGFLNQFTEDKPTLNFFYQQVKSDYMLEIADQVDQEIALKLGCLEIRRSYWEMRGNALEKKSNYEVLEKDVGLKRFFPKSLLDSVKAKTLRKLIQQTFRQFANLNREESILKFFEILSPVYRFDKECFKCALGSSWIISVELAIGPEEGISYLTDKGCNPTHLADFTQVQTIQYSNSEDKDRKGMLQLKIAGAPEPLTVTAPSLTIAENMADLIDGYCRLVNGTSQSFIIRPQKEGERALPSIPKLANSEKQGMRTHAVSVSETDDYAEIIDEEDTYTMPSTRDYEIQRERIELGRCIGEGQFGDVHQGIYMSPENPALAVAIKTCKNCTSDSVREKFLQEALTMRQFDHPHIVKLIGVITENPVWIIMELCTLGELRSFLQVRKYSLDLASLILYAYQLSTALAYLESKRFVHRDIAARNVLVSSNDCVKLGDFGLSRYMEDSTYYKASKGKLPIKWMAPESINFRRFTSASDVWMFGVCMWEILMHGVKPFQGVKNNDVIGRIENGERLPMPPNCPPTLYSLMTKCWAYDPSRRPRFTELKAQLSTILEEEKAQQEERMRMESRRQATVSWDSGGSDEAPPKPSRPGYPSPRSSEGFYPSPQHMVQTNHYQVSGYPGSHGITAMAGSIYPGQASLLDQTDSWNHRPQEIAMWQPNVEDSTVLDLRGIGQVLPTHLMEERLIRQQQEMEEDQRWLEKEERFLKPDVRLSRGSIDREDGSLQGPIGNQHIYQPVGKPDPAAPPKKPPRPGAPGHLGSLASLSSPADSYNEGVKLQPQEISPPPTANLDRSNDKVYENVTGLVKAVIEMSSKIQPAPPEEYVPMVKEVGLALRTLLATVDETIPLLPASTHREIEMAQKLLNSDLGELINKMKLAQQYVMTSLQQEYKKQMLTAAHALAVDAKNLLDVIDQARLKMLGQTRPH
# Chain of Concanavalin-A (Canavalia ensiformis) (P02866 whole entry, looked up): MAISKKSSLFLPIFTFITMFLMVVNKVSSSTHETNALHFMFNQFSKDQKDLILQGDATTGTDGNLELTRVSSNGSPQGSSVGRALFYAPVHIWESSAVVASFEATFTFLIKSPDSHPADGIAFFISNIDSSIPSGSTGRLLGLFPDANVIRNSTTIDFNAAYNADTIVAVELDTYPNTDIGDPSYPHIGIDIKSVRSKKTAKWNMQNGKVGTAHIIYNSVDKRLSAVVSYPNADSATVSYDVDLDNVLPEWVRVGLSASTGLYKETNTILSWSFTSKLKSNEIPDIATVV
# Chain of Fibroblast growth factor 2 (Homo sapiens) (P09038 whole entry, looked up): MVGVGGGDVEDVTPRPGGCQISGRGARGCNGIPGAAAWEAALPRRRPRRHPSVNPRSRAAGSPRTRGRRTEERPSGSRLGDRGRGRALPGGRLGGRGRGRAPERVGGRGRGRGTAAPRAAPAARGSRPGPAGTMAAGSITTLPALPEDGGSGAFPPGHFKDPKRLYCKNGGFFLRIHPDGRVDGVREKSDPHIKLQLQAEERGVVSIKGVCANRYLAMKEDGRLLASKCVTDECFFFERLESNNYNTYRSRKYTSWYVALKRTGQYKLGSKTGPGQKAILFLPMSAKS
# Chain of Follistatin (Homo sapiens) (P19883 whole entry, looked up): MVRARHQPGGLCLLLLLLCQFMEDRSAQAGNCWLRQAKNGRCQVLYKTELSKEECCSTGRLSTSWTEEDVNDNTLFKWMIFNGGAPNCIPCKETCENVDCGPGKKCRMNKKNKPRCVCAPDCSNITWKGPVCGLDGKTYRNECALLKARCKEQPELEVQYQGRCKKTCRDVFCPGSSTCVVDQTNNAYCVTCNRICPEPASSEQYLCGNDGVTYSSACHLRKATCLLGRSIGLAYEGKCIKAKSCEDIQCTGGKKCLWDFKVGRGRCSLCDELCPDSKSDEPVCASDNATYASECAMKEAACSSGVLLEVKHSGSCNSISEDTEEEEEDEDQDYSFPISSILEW
# Chain of Albumin (Bos taurus) (P02769 whole entry, looked up): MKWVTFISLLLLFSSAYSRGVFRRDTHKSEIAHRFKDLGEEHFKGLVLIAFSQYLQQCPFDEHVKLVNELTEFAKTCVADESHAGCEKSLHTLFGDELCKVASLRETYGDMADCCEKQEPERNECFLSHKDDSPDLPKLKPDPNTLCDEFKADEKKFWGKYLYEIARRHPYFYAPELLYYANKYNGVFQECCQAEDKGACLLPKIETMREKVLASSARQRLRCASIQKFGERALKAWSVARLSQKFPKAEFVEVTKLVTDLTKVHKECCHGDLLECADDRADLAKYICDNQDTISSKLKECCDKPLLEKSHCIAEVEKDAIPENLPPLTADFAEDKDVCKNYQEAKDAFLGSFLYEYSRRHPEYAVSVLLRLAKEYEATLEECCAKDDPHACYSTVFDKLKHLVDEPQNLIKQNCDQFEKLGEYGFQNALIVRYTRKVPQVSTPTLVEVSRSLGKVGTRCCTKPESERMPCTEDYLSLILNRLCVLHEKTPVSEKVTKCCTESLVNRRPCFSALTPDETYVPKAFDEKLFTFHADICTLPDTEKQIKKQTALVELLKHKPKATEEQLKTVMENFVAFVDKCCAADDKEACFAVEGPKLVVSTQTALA
SMILES,composite z-score (Albumin (Bos taurus)),composite Z-score [1],composite z-score [2],composite z-score [3],composite z-score [4],composite z-score [5],composite z-score [6],composite z-score (Sam68 (KHDRBS1)),composite z-score [7],composite z-score [8],composite z-score [9],composite z-score [10],composite z-score [11],composite z-score [12],composite z-score [13],composite z-score [14],z-score [15],composite z-score (Lefty1),composite z-score [16],z-score [17]
[N-]=[N+]=Nc1ccccc1[C@@H]1OC(c2ccc(OCCCO)cc2)=N[C@]1(Cc1ccccc1)C(=O)NCCN1CCOCC1,0.981,0.0561 (inactive),0.156,-0.0482,0.607,2.86,0.946,0.96,-0.377,0.355,0.598,1.28,0.15,0.993,0.675,-0.155,-0.225,0.278,0.399,-5.81 (inactive)
CN1C(=O)C2C(C1=O)C1C=C(c3ccc(CO)cc3)C2C(C2CC2)N1C (stereo not given),0.876,0.111 (inactive),-0.0947,-0.0859,0.431,-0.415,-0.0324,0.164,0.0323,0.0875,0.958,-0.164,-0.324,-0.578,-0.17,-0.124,-0.808,-0.617,-0.0515,0.279 (inactive)
COc1cc(C(O)C2C=CC3C(=O)N(c4ccccc4)C(=O)C3N2Nc2ccccc2F)cc(OC)c1OC (stereo not given),0.834,0.0894 (inactive),0.0436,0.0409,0.648,3.14,0.443,1.32,-0.755,1.1,1.66,1.28,0.337,1.03,0.233,-0.171,-0.374,0.323,0.792,-0.397 (inactive)
CCCCCCc1nc(Cc2cc(OC)c(OC)c(OC)c2)cc2c1[Si](C(C)C)(C(C)C)O[C@H]2c1ccccc1,-0.261,0.688 (inactive),-0.0647,-0.166,-0.117,-0.327,-0.589,0.523,0.52,0.118,0.0156,0.0994,-0.148,0.146,0.571,0.675,0.216,0.845,-0.17,0.555 (inactive)
CC(C)C[C@@H]1NC(=O)[C@@H]2C[C@H](C(=O)NCCCCCCNC(=O)CS)[C@H](c3cccc(OCCO)c3)N2C1=O,-0.256,0.491 (inactive),0.248,-0.123,0.228,1.94,0.252,1.29,1.36,0.862,1.74,1.26,0.114,0.892,1.42,1.71,-0.0497,1.44,0.875,-0.986 (inactive)
COCCn1c(C(=O)N(C)C)cc2c1C[C@H]1CN(C(=O)c3ccccc3)[C@@](Cc3ccc(OC)cc3)(C(=O)OC)[C@@H]21,0.507,-0.0775 (inactive),0.32,0.0323,0.659,2.94,0.294,0.914,-0.545,0.732,1.59,1.04,0.585,0.837,0.571,-0.226,1.66,-0.201,0.94,0.75 (inactive)
CN(C)CCCNC(=O)[C@@H]1c2ccccc2C(=O)N(Cc2ccccc2C(F)(F)F)[C@H]1c1ccc(CO)cc1,0.334,0.0871 (inactive),-0.0106,-0.0996,0.338,1.35,0.2,0.793,-1.5,0.0021,-1.51,0.197,-0.142,-0.126,0.0865,-0.361,2.89,-0.913,0.1,-1.13 (inactive)
CC(C)(C)N1CC=CC23O[C@@H]4/C=C\CCCOC(=O)C4[C@H]2C(=O)N(CCCCCO)[C@@H]3C1=O (stereo not given in full),-1.58,0.794 (inactive),-0.349,-0.126,0.941,-0.584,0.566,-0.484,-1.46,-1.46,-1.23,-0.75,-0.716,-0.865,-1.06,-0.594,-0.137,-1.4,-0.408,0.215 (inactive)
COC(=O)[C@@]1(Cc2ccc(OC)cc2)[C@H]2c3cc(C(=O)N4CCCC4)n(Cc4c(CO)[nH]cc(C)c4=O)c3C[C@H]2CN1C(=O)c1ccccc1,1.01,-0.438 (inactive),0.0296,0.257,0.751,3.24,1.32,0.332,-0.184,0.393,1,1.24,0.502,0.91,-0.116,-0.0376,0.534,-0.116,0.723,0.835 (inactive)
Cc1ccccc1C(O)C1C=CC2C(=O)N(c3ccccc3)C(=O)C2N1Nc1ccccc1 (stereo not given),0.944,0.738 (inactive),0.312,-0.0485,0.781,2.94,0.0139,1.29,-0.147,1.14,1.53,1.25,0.969,1.03,1.3,0.0635,-0.128,0.55,1.33,-0.818 (inactive)
CN(C)CCCCNC(=O)[C@H]1C[C@H]2C(=O)N3CCC[C@H]3C(=O)N2[C@H]1c1cccc(OCCO)c1,-0.115,1.68 (inactive),0.234,-0.117,0.519,1.12,0.392,1.04,-0.52,0.794,1.96,0.74,1.02,0.311,1.21,0.382,-0.159,0.365,1.15,0.83 (inactive)
Cc1ccc(C(C)CC(O)C2C=CC3C(=O)N(C)C(=O)C3N2Nc2ccccc2)o1 (stereo not given),0.264,-0.288 (inactive),0.318,-0.075,0.656,0.614,0.0421,1.3,0.122,0.617,0.298,1.22,0.0621,0.655,0.941,0.482,0.16,0.497,1.15,0.226 (inactive)
CC(C)(C)N1CC=CC23O[C@@H]4/C=C\CCCOC(=O)C4[C@H]2C(=O)N(CCCO)[C@@H]3C1=O (stereo not given in full),0.706,-0.191 (inactive),0.134,-0.0846,0.866,0.644,0.818,-0.446,-1.44,-1.02,0.343,-0.849,-0.572,-2.06,-0.768,-0.811,-0.534,-0.538,-1.38,0.552 (inactive)
COCCOC(=O)N1C(=O)[C@@]2(c3cc(C#CCC(C(=O)OC)C(=O)OC)ccc31)[C@H](C(=O)Nc1nc3ccccc3s1)[C@H]1C(=O)O[C@H](c3ccccc3)[C@H](c3ccccc3)N1[C@@H]2c1ccc(O)cc1,0.268,0.247 (inactive),0.512,-0.0282,0.279,1.13,0.705,1.3,1.07,1.04,0.777,1.21,0.235,0.461,1.3,1.46,-2.26,1.29,0.762,0.258 (inactive)
CN(C)C(=O)[C@]1(Cc2ccccc2)N=C(c2ccc(OCCCO)cc2)O[C@@H]1c1ccccc1CN=[N+]=[N-],0.981,0.0333 (inactive),0.34,0.0488,0.582,2.63,0.407,1.31,-0.321,0.922,0.997,1.21,0.438,1.02,1.04,0.287,0.829,0.463,0.569,0.361 (inactive)
COC(=O)C(CC#Cc1ccc2c(c1)[C@]1(C(=O)N2)[C@H](c2ccc(OCCO)cc2)N2[C@H](c3ccccc3)[C@H](c3ccccc3)OC(=O)[C@H]2[C@@H]1C(=O)N1CCCCCCC1)C(=O)OC,0.576,4.71 (inactive),1.75,0.967,0.933,3.5,1.65,1.3,1.52,1.21,2.65,1.17,2.67,0.68,1.45,0.724,-1.39,1.24,1.46,-0.596 (inactive)
CN(C)CCCC[C@@H]1NC(=O)[C@@H]2C[C@H](C(=O)NCCCCCCNC(=O)CS)[C@H](c3ccc(O)cc3)N2C1=O,-0.868,0.0804 (inactive),-0.0682,-0.112,0.538,1.06,0.338,0.952,1.15,1.08,2.26,0.91,0.335,0.767,1.31,1.87,-0.15,1.38,-0.204,-0.25 (inactive)
